Sampled rows, rich in hits. Any-hit rate of the full collection: about 8%.
MCF10A rerep: DNA re-replication induction in MCF 10a cells; MCF 10A DNA re-replication, Hoechst nuclear intensity, 48 h; Potency, µM (top dose mostly 46.1 µM), usual class: activators; 350,000 tested, 2.9% active; note: nearly all actives have a fitted effect of over 50% in size
KB-V1 MDR tox: KB-V1 MDR subline cytotoxicity. KB-V1 MDR cells viability, CellTiter-Glo, 72 h. Potency, µM (doses to about 46.1 µM), usual class: cytotoxic. 400,000 tested, 3.4% active. AID 1347076; note: nearly all actives have a fitted effect of over 60% in size
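KB-V1 cells (P-gp-expressing MDR subline of KB-3-1) in phenol-red-free DMEM with 10% FBS were exposed to library compounds over a concentration series for 72 h at 37 degrees C. Viability read by CellTiter-Glo luminescence; concentration-effect curves fitted after normalization.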
KB-3-1 tox: kills parental KB-3-1 adenocarcinoma cells. KB-3-1 viability, CellTiter-Glo ATP luminescence, 72 h. Potency, µM (titrated, usually from 46.1 µM), most hits filed as cytotoxic. 400,000 tested, 1.4% active; note: nearly all actives have a fitted effect of over 60% in size
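Cytotoxicity in the drug-sensitive parental line KB-3-1 was scored as loss of CellTiter-Glo luminescence following 72 h incubation with compound. Values come from curve fitting of normalized concentration-response data.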
HT1080NT lethal: kills 2HG-producing HT-1080-NT fibrosarcoma cells; HT-1080-NT fibrosarcoma viability, CellTiter-Glo ATP luminescence, 48 h; Potency, µM (top dose mostly 46.1 µM), actives largely listed as cytotoxic; 360,000 tested, 1.6% active; AID 686970;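 note: NT is the 2HG producing partner of a matched IDH1 knockdown line; nearly all actives have a fitted effect of over 55% in size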
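A 48-hour cytotoxicity screen used HT-1080-NT cells plated 2 hours before compound delivery. ATP-based CellTiter-Glo luminescence measured viability, normalized to DMSO and no-cell controls.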
HT1080 IDH1KD tx: HT-1080 IDH1 knockdown cell toxicity (counter line). Potency, µM (doses to about 46.1 µM), actives largely listed as cytotoxic. 360,000 tested, 2% active. HT-1080 IDH1 knockdown viability, ATP luminescence, 48 h
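IDH1KD HT-1080 cells, 750/well, RPMI + 5% FBS; compound pinned after 2 h settling; 48 h, 37 °C; CellTiter-Glo luminescence; % activity normalised to DMSO and no-cell wells; curves fitted, classed by r2 and efficacy.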
SW480 rereplic: induces DNA re-replication in SW480 colon adenocarcinoma cells; SW480 DNA re-replication, Hoechst DNA content imaging, 48 h; Potency, µM (top dose mostly 46.1 µM), usual class: activators; 340,000 tested, 1.8% active; note: nearly all actives have a fitted effect of over 55% in size
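Per well, 250 cells were exposed to pinned compound for 48 hr. Nuclear DNA was visualised with Hoechst (40 min, 37 C) and total object intensity recorded by fluorescence scanning.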
Hits are given with their value; - = inactive; ? = inconclusive; . = no result given; ! = not active in a repeat; [ ] = another dose, or the depositor's remark. Calls come from the whole dose curve; as a rule, active = well fitted curve in the direction sought with a large enough effect; inconclusive = small, poorly fitted or top-dose-only effect, or another doubt; inactive = no such curve, though single readings can be large; an effect the other way counts as inactive or inconclusive.

SMILES | MCF10A rerep | KB-V1 MDR tox | KB-3-1 tox | HT1080NT lethal | HT1080 IDH1KD tx | SW480 rereplic
O=C(N/N=C/c1c[nH]c2ccccc12)c1cc(-c2cccc3ccccc23)n[nH]1 | 9.2µM | - | ? | ? | 8.2µM | ?
CCC(=O)Oc1oc(-c2ccccc2)nc1C=Nc1ccccc1OC | 18µM | - | - | - | - | ?
N#C/C(=C/c1ccc(-c2ccc(S(N)(=O)=O)cc2)o1)c1nc2ccccc2s1 | 3.66µM | - | - | ? | ? | 10.3µM
CC(=O)Oc1c(C)cc(Cl)cc1C(=O)Nc1ccc([N+](=O)[O-])cc1Cl | - | - | 7.31µM | ? | 1.16µM | 6.51µM
CCOC(=O)N1CCN(C(=O)c2cc(-c3ccc(OCC)cc3)nc3ccccc23)CC1 | 3.66µM | 2.31µM | 4.61µM | 5.01µM | 5.01µM | 4.61µM
COc1ccc(C(=O)CCN2CCN(c3ccccc3OC)CC2)cc1 | 2.59µM | - | - | ? | - | ?
Cc1nc(S(=O)(=O)N(C)c2ccccc2)c(C#N)c(C)c1Cl | ? | - | ? | ? | ? | 9.2µM
CCc1ccc(/C=C/c2c([N+](=O)[O-])c(=O)n(C)c(=O)n2C)cc1 | 13µM | - | - | ? | ? | ?
CCCCCc1c(-c2ccc(OC)cc2)ncn1CCc1ccccc1OC | . | 10µM | ? | 21µM | 16µM | .
Cc1ccc(-c2nnc(NC3CCCCC3)c3ccccc23)cc1S(=O)(=O)N1CCN(C)CC1 | - | 23µM | - | - | - | -
C/C=C\C[C@H](C)[C@H](O)[C@H]1C(=O)N[C@@H](CC)C(=O)N(C)CC(=O)N(C)[C@@H](CC(C)C)C(=O)N[C@@H](C(C)C)C(=O)N(C)[C@@H](CC(C)C)C(=O)N[C@@H](C)C(=O)N[C@@H](C)C(=O)N(C)[C@@H](CC(C)C)C(=O)N(C)[C@@H](CC(C)C)C(=O)N(C)[C@@H](C(C)C)C(=O)N1C | - | . | . | . | . | .
CCOC(=O)C(=O)c1c(-c2ccccc2)nc2ccccn12 | - | - | - | - | - | -
CCOC(=O)C(Cc1ccc(O)cc1)Nc1nc2ccccc2o1 (configuration not stated) | - | 21µM | - | - | - | -
Cc1ccccc1NC(=O)Cn1c(=O)n(CCC(=O)N2CCc3ccccc3C2)c(=O)c2ccccc21 | . | - | - | . | . | .
CN(C)S(=O)(=O)N1CCC(Oc2ccc(C(=O)N3CCCCCCC3)cc2)CC1 | - | 10.3µM | ? | - | - | -
COC(=O)/C=C1/SC(=Nc2ccc(C)cc2C)NC1=O | ? | - | - | - | - | -
COC(=O)[C@@H](Cc1c[nH]c2ccccc12)NC(=O)C1CCCN(S(=O)(=O)c2ccc(C)cc2)C1 (some centres not stated) | ? | - | - | - | - | -
COc1cc(NC(=O)c2ccc(OCc3c(C)noc3C)c(OC)c2)cc(OC)c1 | - | - | - | - | - | -
Cc1noc(C)c1CSCC(=O)N(C)CC(=O)Nc1ccc(Cl)c(C(F)(F)F)c1 | - | - | - | - | - | -
CC(C)(C)C(=O)Nc1ccccc1C(=O)Nc1cc(Cl)ccc1Cl | - | 16µM | - | - | - | -
CC(Sc1nnnn1C)C(=O)Nc1nc(-c2ccc(F)c(F)c2)cs1 (configuration not stated) | ? | - | - | - | - | -
Cc1ccc(NC(=O)/C=C/c2ccc(S(=O)(=O)N3CCOCC3)cc2)cc1S(=O)(=O)N(C)C | - | - | ? | ? | 26µM | ?
COc1ccc(-c2ccnc(SCC(=O)c3ccc(OC)c(OC)c3)n2)cc1 | - | 16µM | - | - | - | -
O=C(COC(=O)/C=C/c1cccc(C(F)(F)F)c1)NCCN1C(=O)CSC1=O | 26µM | . | . | - | - | -
COc1ccc(CNC(=O)C(NC(C)=O)C(=O)Nc2ccc(C(C)C)cc2)cc1 (configuration not stated) | - | - | - | - | - | -
SMILES | MCF10A rerep | KB-V1 MDR tox | KB-3-1 tox | HT1080NT lethal | HT1080 IDH1KD tx | SW480 rereplic
CCOC(=O)Nc1ccc2c(c1)N(C(=O)CCN(CC)CC)c1ccccc1CC2 | - | - | - | ? | - | -
Cc1ccnc(NC(=S)N2CCN(c3ccc(C(F)(F)F)cc3)CC2)c1 | . | - | - | . | . | .
COc1ccc2c(CC(=O)Nc3ccc(C)cc3)coc2c1 | . | - | - | . | . | .
Cc1cc(NC(=O)c2cc([N+](=O)[O-])ccc2Cl)no1 | ? | ? | - | ? | ? | ?
CCOC(=O)c1c(C)nc2c(c1-c1cc(OC)ccc1OC)C(=O)c1ccccc1-2 | - | - | - | - | - | -
CCCC(CCC)=NNc1ccc(S(=O)(=O)Nc2ccccc2OC)cc1[N+](=O)[O-] | ? | 12µM | - | - | - | -
Cc1ncc(CSc2ccc(Cl)cc2)c(CO)c1O | - | - | - | - | - | -
Cc1ccc(S(=O)(=O)Oc2ccccc2/C=N/NC(N)=S)cc1 | ? | ? | 6.5µM | 4.5µM | ? | -
C/C(CCN1CCCCc2nc(C)c(C)cc21)=N\OC[C@@H](O)[C@H]1O[C@@H]2OC(C)(C)O[C@@H]2[C@H]1O | - | . | . | . | . | -
COC(=O)c1cc(NC(=O)c2cccc(C(F)(F)F)c2)c(=O)oc1C | - | - | - | - | - | -
Fc1ccc(-[n+]2nc(Nc3ccccc3)sc2-c2ccc(OCc3ccccc3)cc2)cc1 | 1.3µM | - | ? | - | - | -
COc1ccc(CCc2cc(OC)c(OC)c(OC)c2)cc1 | 1.8µM | 2.6µM | 0.52µM | 1.6µM | ? | ?
Cc1ccc(-c2cc(C(=O)N/N=C/c3c[nH]c4ccccc34)[nH]n2)cc1 | ? | 10µM | 5.2µM | ? | 2.9µM | 3.3µM
COCCCNc1nc2c(S(=O)(=O)c3ccc(C)c(C)c3)nnn2c2ccc(Cl)cc12 | . | - | - | . | . | .
COc1ccccc1CCNS(=O)(=O)c1cc2c3c(c1)CCN3C(=O)CC2 | - | - | - | - | - | 1.5µM
Cc1ccc(S(=O)(=O)c2c(C)nn(C(C)(C)C)c2OC(=O)c2ccc(Br)o2)cc1 | ? | ? | ? | ? | ? | -
N#C/C(=C(/O)c1ccc(Br)s1)c1nc2ccccc2[nH]1 | 2.91µM | ? | 6.51µM | ? | ? | 7.31µM
CCOc1cc(CNCCCN2CCOCC2)ccc1OCC(=O)Nc1cccc2ccccc12 | - | - | - | 10µM | 11.2µM | ?
Cc1ccc(N2CCN(Cc3nnc(-c4ccc5c(c4)OCO5)o3)CC2)c(C)c1 | . | - | - | . | . | .
COc1ccc(-n2c(CCc3ccccc3)nnc2SCC(=O)c2ccccc2)cc1 | ? | 9.2µM | ? | - | - | -
CCc1ccccc1NC(=O)CN1C(=O)c2cccnc2Oc2ccc(Cl)cc21 | . | - | - | . | . | .
